Experimental data reported in PubChem BioAssay (NCATS).
Records with an inconclusive call do not appear. Where a call stands in place of a potency, no number is given. A number with no mark means an inactive call. Active and inactive are the calls of the source. Calls follow the shape of the dose curve; as a rule, active = well fitted curve in the direction sought with a large enough effect; inconclusive = small, poorly fitted or top-dose-only effect, or another doubt; inactive = no such curve, though single readings can be large; an effect the other way counts as inactive or inconclusive. Where a SMILES comes first, the peptide text is derived from it.

Legend:
[1] = Primary qHTS for inhibitors of nuclear receptor binding SET domain protein 2 (NSD2) in an isogenic RCH-ACV NSD2 p.E1099K mutant (9B) (AID 1645876)
[2] = Primary qHTS for inhibitors of nuclear receptor binding SET domain protein 2 (NSD2) in an RCH-ACV wild type WT cells (2C) (AID 1645877)
Also: nearly all actives have a fitted effect of over 70% in size.

## CC1=C2C=C(CO)C(CO)CCC2(C)CCC1=O (stereo unspecified)
[1]
  Potency: inactive
[2]
  Potency: inactive

## CC(=O)OC[C@]12[C@H](OC(C)=O)C(=O)[C@@H]3[C@@H](OC(C)=O)[C@@]14O[C@@]3(C)COC(=O)c1cccnc1[C@@H](C)[C@H](C)C(=O)O[C@@H]([C@H](OC(C)=O)[C@@H]2OC(C)=O)[C@]4(C)O
[1]
  Potency: inactive
[2]
  Potency: inactive

## COc1ccc([C@@H]2N[C@H](C(=O)O)Cc3c2[nH]c2ccccc32)cc1CN1CCN(c2ccccc2F)CC1
[1]
  Potency: inactive
[2]
  Potency: inactive

## CCC(C)(O)C(O)C(=O)OCc1ccc(O[C@@H]2O[C@H](CO)[C@@H](O)[C@H](O)[C@H]2O)c(OC)c1 (stereo partly specified)
[1]
  Potency: inactive
[2]
  Potency: inactive

## O=C(/C=C/c1ccc(O)cc1)OCC1=CC2OC(=O)C3=CO[C@@H](O[C@@H]4O[C@H](CO)[C@@H](O)[C@H](O)[C@H]4O)[C@H]1[C@@H]32 (stereo partly specified)
[1]
  Potency: inactive
[2]
  Potency: inactive

## COC1(CC(C)C)NC(=O)C(O)(Cc2ccccc2)NC1=O (stereo unspecified)
[1]
  Potency: inactive
[2]
  Potency: inactive

## Cc1nn(C)c2c1C(c1ccc(C(F)(F)F)cc1)C(C#N)=C(N)O2 (stereo unspecified)
[1]
  Potency: inactive
[2]
  Potency: inactive

## COc1ccccc1-n1c(SCC(=O)Nc2nc3ccc(C)cc3s2)nc2c(c1=O)SCC2
[1]
  Potency: inactive
[2]
  Potency: inactive

## C[C@@H]1C[C@H](O[C@@H]2O[C@H](CO[C@@H]3OC[C@](O)(CO)[C@H]3O)[C@@H](O)[C@H](O)[C@H]2O)CC(C)(C)[C@H]1/C=C/[C@@H](C)O
[1]
  Potency: inactive
[2]
  Potency: inactive

## Cc1c(CN(C)C(=O)/C=C/c2cnc3c(c2)CCC(=O)N3)oc2ccccc12
[1]
  Potency: inactive
[2]
  Potency: inactive

## COc1c2c(c(C)c3c1C(=O)OC3)O[C@@]1(C)C[C@@H](O)[C@]34O[C@](OC)(CC[C@]3(C)[C@H]1C2)OC4(C)C
[1]
  Potency: inactive
[2]
  Potency: inactive

## COc1cc([C@@H]2Oc3c(OC)cc(CCCO)cc3[C@@H]2CO[C@@H]2O[C@H](CO)[C@@H](O)[C@H](O)[C@H]2O)ccc1O
[1]
  Potency: inactive
[2]
  Potency: inactive

## CC1CCC2C(C)(C)C(O)CCC2(C)C12Cc1c(O)cc3c(c1O2)C(N)=NC3 (stereo unspecified)
[1]
  Potency: inactive
[2]
  Potency: inactive

## O=C(NCc1ccc(OC(F)(F)F)cc1)C1c2ccccc2C(=O)N1C1CCOCC1 (stereo unspecified)
[1]
  Potency: inactive
[2]
  Potency: inactive

## CC1CCC2(C(=O)OC3OC(COC4OC(CO)C(O)C(O)C4O)C(O)C(O)C3O)CCC3(C)C(=CCC4C5(C)CCC(O)C(C)(C(=O)O)C5CCC43C)C2C1(C)O (stereo unspecified)
[1]
  activity change, negative = viability loss: 1.95% [at 9.23 µM]
[2]
  activity change, negative = cell killing: 2.11% [at 9.23 µM]

## C[C@@H]1O[C@@H](O[C@@H]2[C@@H](O)[C@H](O[C@@H]3[C@@H](O)[C@@H](O)[C@H](O[C@H]4[C@H](OC(=O)[C@]56CCC(C)(C)C[C@H]5C5=CCC7[C@@]8(C)C[C@H](O)[C@H](O[C@@H]9O[C@H](C(=O)O)[C@@H](O)[C@H](O)[C@H]9O)[C@@](C)(CO)C8[C@H](O)C[C@@]7(C)[C@]5(C)CC6)OC[C@H](O)[C@@H]4O)O[C@H]3C)OC[C@H]2O)[C@H](O)[C@H](O)[C@H]1O (stereo partly specified)
[1]
  activity change, negative = viability loss: -7.76% [at 9.23 µM]
[2]
  activity change, negative = cell killing: -21.5% [at 9.23 µM]

## COc1cccc(-n2nc(C(=O)O)cc2-c2ccc(C3CCCCC3)c(Cl)c2)c1
[1]
  Potency: inactive
[2]
  Potency: inactive

## CCOC(=O)[C@H]1O[C@@H]1C(=O)N[C@@H](CC(C)C)C(=O)NCCC(C)C
[1]
  Potency: inactive
[2]
  Potency: inactive

## CC(=O)O[C@@H]1[C@H](O[C@@H]2OC[C@](O)(CO)[C@H]2O)[C@@H](O[C@@H]2O[C@@H](C)[C@H](O)[C@@H](O)[C@H]2O)[C@H](OC(=O)[C@]23CCC(C)(C)C[C@H]2C2=CCC4[C@@]5(C)C[C@H](O)[C@H](O[C@@H]6O[C@H](C(=O)O)[C@@H](O)[C@H](O)[C@H]6O)[C@@](C)(C(=O)O)C5CC[C@@]4(C)[C@]2(C)CC3)O[C@@H]1C (stereo partly specified)
[1]
  activity change, negative = viability loss: -7.7% [at 9.23 µM]
[2]
  activity change, negative = cell killing: -8.29% [at 9.23 µM]

## CCC(C)C(=O)O[C@@H]1[C@@H](O)[C@@H](O[C@H]2O[C@H](CO)[C@@H](O)[C@H](O)[C@H]2O)O[C@H](CO)[C@H]1O (stereo partly specified)
[1]
  Potency: inactive
[2]
  Potency: inactive

## COC1CC(=O)CCC(C)OC(=O)CC1O (stereo unspecified)
[1]
  Potency: inactive
[2]
  Potency: inactive

## C[C@@H](O)[C@H](N)C(=O)N1CCC[C@H]1C(=O)N1CCC[C@H]1C(=O)N[C@H](C(N)=O)[C@@H](C)O (H-TPPT-NH2)
[1]
  activity change, negative = viability loss: 0.764% [at 9.23 µM]
[2]
  activity change, negative = cell killing: -0.759% [at 9.23 µM]

## CC1=C2C3OC(=O)C(C)C3(O)CCC2(C)CCC1=O (stereo unspecified)
[1]
  Potency: inactive
[2]
  Potency: inactive
